Measured values: ChEMBL document CHEMBL1961873, “Compounds: GSK PKIS; Assays: Nanosyn kinase panel” (2012)

Assays:
[1] = molecular target: Glycogen synthase kinase-3 beta (Homo sapiens) (UniProt P49841); settings: at 1 µM;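 note: reported values are mean percent inhibition of GSK3B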
[2] = molecular target: Homeodomain-interacting protein kinase 1 (Homo sapiens) (UniProt Q86Z02); settings: at 0.1 µM
[3] = molecular target: Homeodomain-interacting protein kinase 1 (Homo sapiens) (UniProt Q86Z02); settings: at 1 µM
[4] = molecular target: T1, Homeodomain-interacting protein kinase 4 (Homo sapiens) (UniProt Q8NE63); settings: at 0.1 µM
T1 sequence (whole entry): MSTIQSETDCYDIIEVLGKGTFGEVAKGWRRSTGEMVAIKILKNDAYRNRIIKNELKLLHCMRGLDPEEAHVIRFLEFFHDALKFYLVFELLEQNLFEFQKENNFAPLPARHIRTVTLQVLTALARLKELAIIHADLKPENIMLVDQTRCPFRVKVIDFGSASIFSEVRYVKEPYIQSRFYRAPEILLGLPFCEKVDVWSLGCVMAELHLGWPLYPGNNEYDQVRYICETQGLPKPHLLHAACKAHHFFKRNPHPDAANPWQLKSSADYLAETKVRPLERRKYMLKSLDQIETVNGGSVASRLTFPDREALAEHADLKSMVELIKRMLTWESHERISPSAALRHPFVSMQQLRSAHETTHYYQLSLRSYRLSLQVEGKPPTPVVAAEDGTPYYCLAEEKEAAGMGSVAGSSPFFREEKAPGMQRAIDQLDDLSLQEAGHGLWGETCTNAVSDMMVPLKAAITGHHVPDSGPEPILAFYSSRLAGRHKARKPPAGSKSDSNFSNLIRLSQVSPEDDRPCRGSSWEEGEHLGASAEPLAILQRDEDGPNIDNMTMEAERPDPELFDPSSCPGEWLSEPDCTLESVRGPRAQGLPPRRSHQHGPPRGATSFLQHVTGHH

[5] = molecular target: T1, Homeodomain-interacting protein kinase 4 (Homo sapiens); settings: at 1 µM
[6] = molecular target: Mitogen-activated protein kinase 9 (Homo sapiens) (UniProt P45984); settings: at 0.1 µM
Mitogen-activated protein kinase 9 (Homo sapiens), sequence (P45984 whole entry, looked up): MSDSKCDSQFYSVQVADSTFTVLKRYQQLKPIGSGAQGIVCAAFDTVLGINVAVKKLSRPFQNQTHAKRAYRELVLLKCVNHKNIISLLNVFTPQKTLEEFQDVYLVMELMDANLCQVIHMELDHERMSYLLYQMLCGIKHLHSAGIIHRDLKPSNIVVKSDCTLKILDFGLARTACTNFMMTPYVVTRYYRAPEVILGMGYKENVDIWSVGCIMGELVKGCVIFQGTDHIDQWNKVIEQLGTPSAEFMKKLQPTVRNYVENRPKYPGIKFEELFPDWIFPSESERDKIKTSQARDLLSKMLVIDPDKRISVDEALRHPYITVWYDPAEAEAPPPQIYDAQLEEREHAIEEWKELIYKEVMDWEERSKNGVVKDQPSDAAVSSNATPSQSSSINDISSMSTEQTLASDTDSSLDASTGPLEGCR

[7] = molecular target: Mitogen-activated protein kinase 9 (Homo sapiens) (UniProt P45984); settings: at 1 µM
[8] = molecular target: Mitogen-activated protein kinase 1 (Homo sapiens) (UniProt P28482); settings: at 0.1 µM
Mitogen-activated protein kinase 1 (Homo sapiens), sequence (P28482 whole entry): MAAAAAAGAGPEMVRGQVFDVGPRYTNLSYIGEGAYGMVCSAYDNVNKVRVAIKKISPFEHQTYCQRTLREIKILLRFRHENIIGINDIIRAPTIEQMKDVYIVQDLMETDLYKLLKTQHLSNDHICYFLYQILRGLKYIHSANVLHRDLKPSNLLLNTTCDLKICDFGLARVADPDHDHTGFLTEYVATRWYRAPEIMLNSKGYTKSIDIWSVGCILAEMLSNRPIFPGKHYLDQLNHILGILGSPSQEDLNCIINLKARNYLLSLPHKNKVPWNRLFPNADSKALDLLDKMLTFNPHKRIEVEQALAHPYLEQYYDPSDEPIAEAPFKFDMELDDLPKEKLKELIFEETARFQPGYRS

[9] = molecular target: Mitogen-activated protein kinase 1 (Homo sapiens) (UniProt P28482); settings: at 1 µM
[10] = molecular target: Mitogen-activated protein kinase 3 (Homo sapiens) (UniProt P27361); settings: at 0.1 µM
Mitogen-activated protein kinase 3 (Homo sapiens), sequence (P27361 whole entry): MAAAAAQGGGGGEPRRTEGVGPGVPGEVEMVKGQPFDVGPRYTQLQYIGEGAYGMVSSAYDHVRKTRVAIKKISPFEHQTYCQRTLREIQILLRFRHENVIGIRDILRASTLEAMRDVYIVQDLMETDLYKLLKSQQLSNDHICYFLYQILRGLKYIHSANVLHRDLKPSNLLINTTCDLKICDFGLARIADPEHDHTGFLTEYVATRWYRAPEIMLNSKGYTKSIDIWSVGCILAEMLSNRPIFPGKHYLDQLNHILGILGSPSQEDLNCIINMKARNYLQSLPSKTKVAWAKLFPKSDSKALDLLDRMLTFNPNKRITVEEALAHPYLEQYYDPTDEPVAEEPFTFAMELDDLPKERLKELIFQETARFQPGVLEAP

[11] = molecular target: Mitogen-activated protein kinase 3 (Homo sapiens) (UniProt P27361); settings: at 1 µM
[12] = molecular target: SRSF protein kinase 3 (Homo sapiens) (UniProt Q9UPE1); settings: at 0.1 µM
SRSF protein kinase 3 (Homo sapiens), sequence (Q9UPE1 whole entry): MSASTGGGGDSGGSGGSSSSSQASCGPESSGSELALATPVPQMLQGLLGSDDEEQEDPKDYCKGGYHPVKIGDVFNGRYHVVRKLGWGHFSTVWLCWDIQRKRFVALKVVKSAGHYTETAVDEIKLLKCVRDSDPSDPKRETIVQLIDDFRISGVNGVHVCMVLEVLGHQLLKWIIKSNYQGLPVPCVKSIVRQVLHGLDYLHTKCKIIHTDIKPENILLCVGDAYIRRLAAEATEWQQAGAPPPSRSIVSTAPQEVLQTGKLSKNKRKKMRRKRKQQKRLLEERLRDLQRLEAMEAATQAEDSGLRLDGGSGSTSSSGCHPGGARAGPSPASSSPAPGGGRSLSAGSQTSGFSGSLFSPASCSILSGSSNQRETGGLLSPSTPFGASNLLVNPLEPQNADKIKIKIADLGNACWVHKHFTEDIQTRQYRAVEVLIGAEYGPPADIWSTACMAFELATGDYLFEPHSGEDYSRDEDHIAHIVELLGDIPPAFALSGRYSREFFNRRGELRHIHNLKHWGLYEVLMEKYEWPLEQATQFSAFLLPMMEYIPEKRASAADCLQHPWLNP

[13] = molecular target: SRSF protein kinase 3 (Homo sapiens) (UniProt Q9UPE1); settings: at 1 µM
[14] = molecular target: Mitogen-activated protein kinase 14 (Homo sapiens) (UniProt Q16539); settings: at 0.1 µM
Mitogen-activated protein kinase 14 (Homo sapiens), sequence (Q16539 whole entry): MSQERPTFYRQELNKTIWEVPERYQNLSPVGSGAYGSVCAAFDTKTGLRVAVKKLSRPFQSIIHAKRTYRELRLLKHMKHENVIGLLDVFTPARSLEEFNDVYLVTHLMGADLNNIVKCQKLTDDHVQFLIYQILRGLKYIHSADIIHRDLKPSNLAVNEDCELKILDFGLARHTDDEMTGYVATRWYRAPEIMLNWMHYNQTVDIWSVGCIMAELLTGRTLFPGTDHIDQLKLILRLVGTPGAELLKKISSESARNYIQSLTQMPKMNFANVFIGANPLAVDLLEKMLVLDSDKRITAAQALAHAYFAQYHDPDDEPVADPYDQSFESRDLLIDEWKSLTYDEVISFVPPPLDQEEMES

[15] = molecular target: Mitogen-activated protein kinase 14 (Homo sapiens) (UniProt Q16539); settings: at 1 µM
[16] = molecular target: Mitogen-activated protein kinase 11 (Homo sapiens) (UniProt Q15759); settings: at 0.1 µM
Mitogen-activated protein kinase 11 (Homo sapiens), sequence (Q15759 whole entry): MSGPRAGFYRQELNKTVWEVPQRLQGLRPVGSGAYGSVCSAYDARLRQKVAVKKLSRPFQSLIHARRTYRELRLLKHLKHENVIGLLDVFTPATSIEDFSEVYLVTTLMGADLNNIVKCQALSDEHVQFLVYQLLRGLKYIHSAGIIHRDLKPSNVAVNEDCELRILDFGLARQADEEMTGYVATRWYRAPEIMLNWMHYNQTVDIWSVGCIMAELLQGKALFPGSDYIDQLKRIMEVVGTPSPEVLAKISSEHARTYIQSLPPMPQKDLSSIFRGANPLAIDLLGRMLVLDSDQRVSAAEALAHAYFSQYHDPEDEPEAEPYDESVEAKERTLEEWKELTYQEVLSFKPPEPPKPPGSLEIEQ

[17] = molecular target: Mitogen-activated protein kinase 11 (Homo sapiens) (UniProt Q15759); settings: at 1 µM
[18] = molecular target: T2, Mitogen-activated protein kinase 13 (Homo sapiens) (UniProt O15264); settings: at 0.1 µM
T2 sequence (whole entry): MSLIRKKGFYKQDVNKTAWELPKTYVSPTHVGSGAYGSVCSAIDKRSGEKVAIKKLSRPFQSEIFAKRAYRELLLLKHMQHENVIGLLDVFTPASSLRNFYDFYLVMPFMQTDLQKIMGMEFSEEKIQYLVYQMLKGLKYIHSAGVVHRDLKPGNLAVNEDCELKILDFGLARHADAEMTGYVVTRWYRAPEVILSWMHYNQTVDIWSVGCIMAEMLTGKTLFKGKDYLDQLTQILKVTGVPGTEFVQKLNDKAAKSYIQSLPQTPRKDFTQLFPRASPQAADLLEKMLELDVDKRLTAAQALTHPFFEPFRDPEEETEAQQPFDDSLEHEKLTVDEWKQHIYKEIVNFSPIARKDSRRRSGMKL

[19] = molecular target: T2, Mitogen-activated protein kinase 13 (Homo sapiens); settings: at 1 µM
[20] = molecular target: T3, Mitogen-activated protein kinase 12 (Homo sapiens) (UniProt P53778); settings: at 0.1 µM
T3 sequence (whole entry): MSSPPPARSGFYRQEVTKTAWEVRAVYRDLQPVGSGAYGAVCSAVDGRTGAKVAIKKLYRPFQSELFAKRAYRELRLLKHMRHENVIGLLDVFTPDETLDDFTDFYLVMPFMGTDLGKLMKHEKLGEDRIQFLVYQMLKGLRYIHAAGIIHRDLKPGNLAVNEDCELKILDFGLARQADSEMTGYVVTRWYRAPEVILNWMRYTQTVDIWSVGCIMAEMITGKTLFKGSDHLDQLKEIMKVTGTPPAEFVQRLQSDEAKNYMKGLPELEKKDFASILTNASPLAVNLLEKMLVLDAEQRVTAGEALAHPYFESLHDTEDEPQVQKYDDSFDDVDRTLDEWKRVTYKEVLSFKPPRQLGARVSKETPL

Homeodomain-interacting protein kinase 1 (Homo sapiens), sequence (Q86Z02 whole entry, looked up): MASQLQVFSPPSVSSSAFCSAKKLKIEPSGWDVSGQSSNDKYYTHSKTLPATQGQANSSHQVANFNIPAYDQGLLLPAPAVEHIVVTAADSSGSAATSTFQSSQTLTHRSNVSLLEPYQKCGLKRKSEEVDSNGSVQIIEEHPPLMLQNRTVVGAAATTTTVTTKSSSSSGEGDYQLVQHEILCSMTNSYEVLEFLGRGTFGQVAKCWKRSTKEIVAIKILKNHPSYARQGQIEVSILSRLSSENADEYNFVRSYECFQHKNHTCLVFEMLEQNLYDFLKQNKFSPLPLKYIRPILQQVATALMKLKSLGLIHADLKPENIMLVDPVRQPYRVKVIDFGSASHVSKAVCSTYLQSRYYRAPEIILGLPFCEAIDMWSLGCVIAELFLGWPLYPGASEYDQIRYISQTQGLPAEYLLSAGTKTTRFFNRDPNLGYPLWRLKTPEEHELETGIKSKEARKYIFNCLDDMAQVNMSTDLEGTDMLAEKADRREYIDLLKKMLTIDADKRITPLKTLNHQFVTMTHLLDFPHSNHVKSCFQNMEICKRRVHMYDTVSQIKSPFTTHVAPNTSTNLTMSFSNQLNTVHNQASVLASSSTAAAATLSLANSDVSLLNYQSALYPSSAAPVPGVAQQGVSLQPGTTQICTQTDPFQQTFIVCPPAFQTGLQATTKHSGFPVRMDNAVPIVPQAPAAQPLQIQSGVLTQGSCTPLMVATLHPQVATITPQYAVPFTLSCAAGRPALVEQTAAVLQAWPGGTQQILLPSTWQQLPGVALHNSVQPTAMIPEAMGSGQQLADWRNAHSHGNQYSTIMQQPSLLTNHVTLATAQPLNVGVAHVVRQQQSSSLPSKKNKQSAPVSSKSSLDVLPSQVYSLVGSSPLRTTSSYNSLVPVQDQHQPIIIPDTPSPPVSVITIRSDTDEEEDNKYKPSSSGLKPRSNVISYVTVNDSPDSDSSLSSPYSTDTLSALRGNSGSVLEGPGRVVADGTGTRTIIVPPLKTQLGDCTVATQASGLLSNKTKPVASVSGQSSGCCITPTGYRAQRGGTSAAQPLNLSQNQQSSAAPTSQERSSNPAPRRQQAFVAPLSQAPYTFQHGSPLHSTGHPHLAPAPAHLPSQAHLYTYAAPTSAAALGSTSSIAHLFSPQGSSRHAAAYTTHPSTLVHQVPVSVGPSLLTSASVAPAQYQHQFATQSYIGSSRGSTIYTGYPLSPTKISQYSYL
Glycogen synthase kinase-3 beta (Homo sapiens), sequence (P49841 whole entry, looked up): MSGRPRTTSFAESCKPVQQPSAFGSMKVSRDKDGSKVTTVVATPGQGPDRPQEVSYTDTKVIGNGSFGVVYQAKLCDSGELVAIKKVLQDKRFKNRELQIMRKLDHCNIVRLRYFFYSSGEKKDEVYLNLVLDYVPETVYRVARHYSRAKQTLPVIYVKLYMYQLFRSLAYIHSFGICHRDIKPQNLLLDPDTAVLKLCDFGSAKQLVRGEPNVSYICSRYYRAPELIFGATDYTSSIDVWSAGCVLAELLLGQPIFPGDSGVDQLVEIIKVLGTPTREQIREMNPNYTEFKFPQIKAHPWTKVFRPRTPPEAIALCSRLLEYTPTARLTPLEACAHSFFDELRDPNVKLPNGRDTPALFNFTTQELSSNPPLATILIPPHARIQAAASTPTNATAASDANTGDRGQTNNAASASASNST

Compound | inhibition [1] [%] | inhibition [2] [%] | inhibition [3] [%] | inhibition [4] [%] | inhibition [5] [%] | inhibition [6] [%] | inhibition [7] [%] | inhibition [8] [%] | inhibition [9] [%] | inhibition [10] [%] | inhibition [11] [%] | inhibition [12] [%] | inhibition [13] [%] | inhibition [14] [%] | inhibition [15] [%] | inhibition [16] [%] | inhibition [17] [%] | inhibition [18] [%] | inhibition [19] [%] | inhibition [20] [%]
ON=C1CCc2cc(-c3nc(C4CCNCC4)[nH]c3-c3ccncc3)ccc21 | 4.56 | -5.24 | 0.65 | -1.3 | 2.78 | 2.05 | 3.06 | -1.76 | 1.85 | 1.87 | 0.97 | -1.32 | -2.19 | 25.4 | 73.7 | 7.03 | 33.1 | -0.29 | 0.95 | 1.31
CCCN1CCCC(c2ccc(Nc3nc(Nc4cc(F)ccc4C(N)=O)c4cc[nH]c4n3)c(OC)c2)C1 (stereo not given) | 4.25 | 46 | 79.5 | 58.1 | 84.3 | 70.3 | 91.3 | 8.06 | 36.5 | 5.61 | 9.65 | 4.66 | 28.2 | 13.9 | 17.1 | 7.57 | 14.5 | 6.1 | 7.07 | 3.99
COc1ccc(-c2nn3ncccc3c2-c2ccnc(Nc3cccc(C(F)(F)F)c3)n2)cc1 | 3.78 | 0.13 | -1.85 | 0.75 | 1.33 | 3.29 | 8.16 | 6.52 | 5.12 | 0.87 | 1.1 | -2.11 | -1.47 | 15 | 57.8 | 7.58 | 24.7 | 2.68 | 1.86 | 2.04
NS(=O)(=O)c1ccc(-c2cc3ccncc3cc2OCc2ccccc2)cc1 | 3.98 | 1.69 | 4.62 | 3.58 | 6.62 | 3.39 | 6.21 | 5.32 | 3.37 | 4.03 | 3.1 | -2.09 | 3.53 | 7.07 | 8.35 | 2.71 | 6.57 | 5.51 | 3.8 | -0.17
NS(=O)(=O)c1ccc(NC=C2C(=O)Nc3ccc4ncsc4c32)cc1 | 71.8 | 14.2 | 47.4 | 2.67 | 21.7 | 8.45 | 36.1 | 11 | 47.4 | 7.04 | 28.1 | -0.67 | -0.55 | 5.49 | 18.7 | 9.06 | 27.3 | 1.67 | 9.03 | 1.56
NS(=O)(=O)c1cccc(Nc2cc(-c3ccc(F)cc3)n[nH]2)c1 | 9.59 | 2.17 | 7.35 | 1.27 | 6.82 | 1.28 | 4.86 | 4.24 | 3.83 | 4.14 | 3.77 | -0.26 | 3.28 | 1.56 | 7.1 | 1.06 | 5.29 | 2.2 | 2.89 | -0.78
CN(C)CCCn1c(-c2nonc2N)nc2cnccc21 | 12.3 | 1.03 | -0.49 | 0.39 | 0.4 | 5.36 | 4.57 | 2.21 | 4.9 | 2.32 | 2.88 | -1.86 | -1.05 | 5.93 | 12.9 | 3.87 | 8.3 | 1.23 | 4.99 | 3.33
OCc1ccc(-c2nc(-c3ccccn3)c(-c3ccc4c(c3)OCO4)[nH]2)cc1 | 3.44 | 0.23 | 4.92 | 1.72 | 0.79 | 2.15 | 5.14 | 5.49 | 3.7 | 3.56 | 1.38 | 1.23 | -0.15 | 4.43 | 14.9 | 4.13 | 4.4 | 3.05 | 4.05 | 0.63
COc1cc2ncn(-c3cc(OCc4ccccc4S(C)(=O)=O)c(C#N)s3)c2cc1OC | 8.83 | 2.2 | 28 | 52.5 | 79 | 2.5 | 6.08 | 1.98 | 5.43 | 3.11 | 4.78 | 0.72 | 1.49 | 4.48 | 8.47 | 2.79 | 6.97 | 1.05 | 3.85 | 0.36
CCS(=O)(=O)c1ccc(OC)c(Nc2ncc(-c3cccc(OC)c3)o2)c1 | 11.2 | 7.9 | 48.3 | 19.5 | 65.7 | 3.19 | 6.62 | 1.59 | 1.18 | -0.18 | -2.17 | 0.87 | 0.2 | 4.78 | 7.73 | 1.06 | 5.17 | 1.24 | 4.76 | -4.79
COC(=O)Nc1nc2cc(Oc3ccc(NC(=O)Nc4cccc(Br)c4)cc3)ccc2[nH]1 | 6.86 | -0.71 | 2.41 | 8.37 | 19.5 | 3.12 | 4.83 | 2.82 | 2.49 | 2.94 | 3.83 | -0.78 | 1.64 | 7.25 | 17.1 | 7.96 | 17 | 2.44 | 0.89 | 2.07
CCOc1nccc2c1nc(-c1nonc1N)n2CC | 11.9 | 5.35 | 9.39 | 6.7 | 12.2 | 1.55 | 1.43 | 4.78 | 4.07 | 5.64 | 3.56 | 0.36 | 4.21 | -6.67 | 6.06 | 3.87 | 7.56 | 2.58 | 2.91 | 0.94
c1ccc(Cc2nc3ccc(Nc4ncnc5ccccc45)cc3[nH]2)cc1 | 7.73 | 6.99 | 9.6 | 4.87 | 9.82 | 1.51 | 3.95 | 3.59 | 3.76 | 2.28 | 4.11 | 0.5 | -0.46 | 6.98 | 6.36 | 2.73 | 2.79 | 4.91 | 5.18 | 1.83
CS(=O)(=O)Nc1cccc(-c2ccc3c(NC(=O)C4CC4)n[nH]c3c2)c1 | 9.5 | -3.76 | 0.93 | -0.79 | -0.86 | 2.2 | 0.27 | -0.71 | 1.14 | 2.44 | 1.38 | -2.12 | -0.78 | -1.33 | 6.14 | 2.35 | 10.1 | -1.65 | 1.02 | 1.49
